Source: PubChem BioAssay (several laboratories)
Shown are actives, neighbours in structure and some others; about 3.9% of the full set was active somewhere.
CR mimetic SO = reduction of superoxide in aged yeast, primary screen, HTS. superoxide response (% of plate mean), % at 10 µM. AID 2690, 2010. 0.18% of 330,000 active. S. cerevisiae aged cells, superoxide DHE fluorescence; hits give low values;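 active = superoxide response under a set limit, about three screen SD below normal, cut at about 65% in these data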;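 also: yeast aged for seven days with compound at 30 °C before DHE staining; 100% = average MFI of all compound-treated wells on the plate with controls excluded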
sPLA2-III inh = human group III sPLA2 inhibitors, primary screen, biochemical, QFRET, BODIPY PC-A2 liposome substrate | AID 743126, 2013 | inhibition, % at 12.2 µM | QFRET BODIPY PC-A2 liposome hydrolysis, fluorescence | 0.56% of 370,000 active;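 active = inhibition above mean plus 3 SD of compounds lying within the high and low control bounds, cut at about 19% in these data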;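 also: 0% = median of test compound wells and 100% = no enzyme DMSO wells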
Target sequence (Q9NZ20 whole entry, looked up): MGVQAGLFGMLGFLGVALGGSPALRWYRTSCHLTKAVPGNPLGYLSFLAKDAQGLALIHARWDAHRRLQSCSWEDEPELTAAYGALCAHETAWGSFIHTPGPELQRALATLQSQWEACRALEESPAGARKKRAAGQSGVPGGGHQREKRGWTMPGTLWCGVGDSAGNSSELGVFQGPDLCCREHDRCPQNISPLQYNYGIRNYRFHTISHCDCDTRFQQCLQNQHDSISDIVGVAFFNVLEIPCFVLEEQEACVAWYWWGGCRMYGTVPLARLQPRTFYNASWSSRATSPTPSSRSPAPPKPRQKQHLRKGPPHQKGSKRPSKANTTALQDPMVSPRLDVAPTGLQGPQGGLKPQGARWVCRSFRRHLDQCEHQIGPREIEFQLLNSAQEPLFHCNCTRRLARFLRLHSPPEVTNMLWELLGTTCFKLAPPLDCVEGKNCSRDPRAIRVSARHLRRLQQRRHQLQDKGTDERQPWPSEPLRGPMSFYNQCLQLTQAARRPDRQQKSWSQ
AHR act = AHR activators, primary screen, cell-based, luminescence, luciferase reporter, human. Aryl hydrocarbon receptor (Homo sapiens), P35869. AHR-responsive luciferase reporter cells. activation, % at 5 µM. 2.5% of 320,000 active; in the data active = activation above about 47%;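 also: 0% = vehicle wells and 100% = reference agonist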
PLC-beta3 inh = human PLC-beta3 inhibitors, primary screen, biochemical, fluorescence; 1-phosphatidylinositol 4,5-bisphosphate phosphodiesterase beta-3 (Homo sapiens), Q01970; AID 720704, 2013; inhibition, % at 12.2 µM; Purified PLC-beta3, fluorogenic substrate; 0.18% of 370,000 active; in the data active = inhibition above about 11%;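 also: 0% = median of compound wells on plate and 100% = full blocker control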
PLCg1 inh = PLC-gamma1 enzyme inhibitors, primary screen, biochemical, fluorescence, purified enzyme; 0.84% of 370,000 active; 1-phosphatidylinositol 4,5-bisphosphate phosphodiesterase gamma-1 (Homo sapiens), P19174; inhibition, % at 12.2 µM; fluorogenic substrate; in the data active = inhibition above about 9.5%
HIF act = HIF pathway transcriptional activators, primary screen, cell-based, U2OS HRE-luciferase, luminescence; U2OS HRE-luciferase reporter; normalized: DMSO 0%, desferrioxamine 100%; activation, % at 7.5 µM (by protocol); 0.32% of 300,000 active; AID 1910, 2009;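 active = mean activation of at least 10% of the iron chelator positive control signal, with at least half of replicates also reaching 10%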
Active calls of the source: *.

For O=C(CSC1=Nc2ccccc2C2CC=NN12)Nc1ccc(F)c(F)c1F (configuration not stated) the results were CR mimetic SO 106, sPLA2-III inh 10, AHR act 51*, PLC-beta3 inh -3 and PLCg1 inh 1.
`CCOC(=O)C1(CC2CCCCO2)CCN(S(=O)(=O)c2ccccc2)CC1` (configuration not stated) gave CR mimetic SO 91, sPLA2-III inh -3, AHR act 0, PLC-beta3 inh -1, PLCg1 inh 1 and HIF act 0.
Cc1ccc(-n2ncc(C(=O)Nc3cc(Cl)cc(Cl)c3)c2C2CCNCC2)cc1C was read as sPLA2-III inh -19, PLC-beta3 inh 2, PLCg1 inh 9.8* and HIF act -1.
For COc1ccc(C(=S)N2CCCCCC2)cc1 the results were CR mimetic SO 115, sPLA2-III inh 15, AHR act 6, PLC-beta3 inh 2, PLCg1 inh 9.9* and HIF act -1.
`CCCCC(=O)Nc1ccc(NC(=S)NC(=O)CC(C)C)cc1OC` gave CR mimetic SO 97, sPLA2-III inh 8, AHR act 13, PLC-beta3 inh 5, PLCg1 inh 0 and HIF act 0.
Screening Cc1ccc(S(=O)(=O)N2CCN(C(=O)CSc3nc4ccccc4o3)C2)cc1 returned CR mimetic SO 89, sPLA2-III inh 0, AHR act 9, PLC-beta3 inh 4, PLCg1 inh 0 and HIF act 0.
`CS(=O)(=O)c1cccc(C(=O)N(CCc2ccccc2)Cc2cccs2)c1` gave CR mimetic SO 121, sPLA2-III inh -5, AHR act 3, PLC-beta3 inh -7, PLCg1 inh 2 and HIF act 15*.
Screening Cc1ccc(C)c(S(=O)(=O)/N=C2\C=C(NS(=O)(=O)c3ccccc3)C(=O)c3ccccc32)c1 returned CR mimetic SO 101, sPLA2-III inh -9, AHR act 74*, PLC-beta3 inh -10, PLCg1 inh -1 and HIF act 0.
COc1ccc(OC)c(/C=N/NC(=O)c2cc3c(OC)cccc3[nH]2)c1 was read as CR mimetic SO 112, sPLA2-III inh -8, AHR act 23, PLC-beta3 inh -245, PLCg1 inh -164 and HIF act 0.
COc1ccccc1S(=O)(=O)Cc1ccc(C(=O)N2CCN(c3ccccn3)CC2)o1 was read as CR mimetic SO 95 and AHR act 66*.
Screening COc1ccc2cc(C(=O)N3CCc4ccccc43)[nH]c2c1 returned CR mimetic SO 106, sPLA2-III inh -10, AHR act 82*, PLC-beta3 inh -13, PLCg1 inh -3 and HIF act 6.
Screening Cc1c(CCOC(=O)C23CC4CC(CC(C4)C2)C3)sc[n+]1Cc1ccccc1 returned CR mimetic SO 92, sPLA2-III inh 0, AHR act 69*, PLC-beta3 inh -1, PLCg1 inh 1 and HIF act 0.
Screening Cc1ccc2c(c1)N(C(=O)CSc1nncn1C)C(C)(C)c1ssc(=S)c1-2 returned CR mimetic SO 96, sPLA2-III inh 24*, AHR act 9, PLC-beta3 inh 3, PLCg1 inh 8 and HIF act 0.
For CC(C)(C)C(=O)/C=c1\[nH]c(=O)/c(=C\c2ccccc2F)s1 the results were CR mimetic SO 111, sPLA2-III inh -2, AHR act 53*, PLC-beta3 inh -9, PLCg1 inh -3 and HIF act 0.
COc1ccccc1/C=N\Nc1ccccc1[N+](=O)[O-] was read as CR mimetic SO 69, sPLA2-III inh 12, AHR act 79*, PLC-beta3 inh -7, PLCg1 inh 2 and HIF act 4.
For O=C(CO/N=C1\CCCc2nonc21)Nc1ccc(Br)cc1 the results were CR mimetic SO 96, sPLA2-III inh -1, AHR act 78*, PLC-beta3 inh -2, PLCg1 inh -2 and HIF act 0.
Screening CCOc1ccc(NC(=O)c2cc(OC)nc3ccccc23)cc1 returned CR mimetic SO 96, sPLA2-III inh 6, AHR act 65*, PLC-beta3 inh -6, PLCg1 inh 0 and HIF act -3.
`O=C1NC2(Nc3ccccc31)C(=O)Nc1ccccc12` (configuration not stated) gave CR mimetic SO 94, sPLA2-III inh -8, AHR act 51*, PLC-beta3 inh inactive, PLCg1 inh inactive and HIF act 0.
`COCOCCn1cc(CN2CCS(=O)(=O)N(Cc3ccc(-c4ccccc4)cc3)C(C(C)C)C2=O)nn1` (configuration not stated) gave sPLA2-III inh -22, PLC-beta3 inh 0 and PLCg1 inh 2.
`O=C(NCc1ccc(Cl)cc1)OCCN1C(=O)CCC12CCC(c1ccccc1)CC2` (configuration not stated) gave sPLA2-III inh 1, PLC-beta3 inh 2 and PLCg1 inh 0.
Screening CCn1nccc1C(=O)Nc1ccccc1OC returned CR mimetic SO 95, sPLA2-III inh 3, AHR act 0, PLC-beta3 inh -3, PLCg1 inh 0 and HIF act -21.
CC(=O)N1c2ccc(S(=O)(=O)NCCC(=O)N(C)Cc3ccccc3)cc2CC1C (configuration not stated) was read as CR mimetic SO 103, sPLA2-III inh -1, AHR act 2, PLC-beta3 inh -10 and PLCg1 inh 0.
Cc1ccc(S(=O)(=O)N2CCCC2C(=O)N2CCc3ccccc3C2)cc1 (configuration not stated) was read as sPLA2-III inh -1, PLC-beta3 inh 3 and PLCg1 inh 3.
Screening Cc1cc2ccccc2cc1C(=O)c1ccccc1 returned sPLA2-III inh 4, PLC-beta3 inh 0 and PLCg1 inh 2.
`O=C(CSc1nnc(CNC(=O)c2c(F)cccc2F)o1)NCc1ccc(F)cc1` gave CR mimetic SO 104, sPLA2-III inh -1, AHR act 3, PLC-beta3 inh -3, PLCg1 inh -1 and HIF act 0.
CC(=O)c1ccc(OCC(=O)Nc2ccc3c(c2)OCO3)cc1 was read as sPLA2-III inh -3, PLC-beta3 inh 1 and PLCg1 inh 1.
For Cc1cc(Nc2ccc(F)cc2)n2nc(C)nc2n1 the results were CR mimetic SO 86, sPLA2-III inh -1, AHR act 6, PLC-beta3 inh 0, PLCg1 inh 0 and HIF act 0.
